# Most compounds without a hit are left out; they make up all but 2.7% or so of the library.
# LDHA block: qHTS assay for inhibitors of human lactate dehydrogenase | purified LDHA, NADH/diaphorase-resazurin fluorescence; stronger effect = lower value | activity change, % (values are at about 110 or 230 µM) | 480,000 tested, 0.15% active | AID 1347041, 2019; in the data active means activity change below about -30%; inconclusive means mostly about -25% to -30%;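 further: plate controls were DMSO wells for no effect and wells without enzyme for full effect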
#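 Resorufin fluorescence (ex540/em590), read at 0 and 20 min after diaphorase/resazurin addition, reports the NADH left after a 5 min room-temperature reaction of 2 nM human LDH5 with 0.06 mM NADH and 0.2 mM pyruvate.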
# Nrf2 block: Nrf2 qHTS screen for inhibitors; A549 ARE-Fluc reporter, luciferase luminescence, 18-24 h; Potency, µM (series often up to 46 µM), inactives show top-dose activity change, negative = inhibition, actives largely listed as inhibitors; 360,000 tested, 2.1% active; AID 504444, 2011; further: potency means the concentration at half of the fitted maximal effect; on the % scale 0 is the no-effect control and ±100 the full control effect; nearly all actives have a fitted effect of over 60% in size
#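 In this cell-based qHTS, ARE-driven firefly luciferase in A549 cells reports Nrf2 activity; the luminescent signal after BugLite lysis is the measured value, with a prior CellTiter-Fluor read for cell health.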
# A549 viability: Nrf2 qHTS screen for inhibitors: counterscreen for cytotoxicity | A549 ARE-Fluc cells, CellTiter-Fluor viability, 18-24 h | Potency, µM (top dose mostly 46 µM), for the others: top-dose activity change, negative = cytotoxicity, hits mostly inhibitors | 390,000 tested, 0.16% active; further: potency means the concentration at half of the fitted maximal effect; on the % scale 0 is the no-effect control and ±100 the full control effect
#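 Cytotoxicity counterscreen: CellTiter-Fluor fluorescence was measured in A549 ARE_Fluc cells after 18-24 h of compound exposure in a concentration series. The subsequent BugLite luminescent read reports ARE-luciferase activity.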
# Nrf2 ARE act: qHTS of Nrf2 Activators | AREc32 ARE-luciferase reporter (MCF7-derived line), luminescence, 24 h | Potency, µM (series often up to 46.1 µM), inactives show at the top dose activation, usual class: activators | 410,000 tested, 0.31% active | AID 624171, 2012; further: potency means the concentration at half of the fitted maximal effect; % of control where 0% means no effect; nearly all actives have a fitted effect of over 65% in size
#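 Luciferase luminescence (Steady-Glo, 30 min at room temperature) served as the read-out of ARE activation in AREc32 cells treated with compounds for 24 hr at 37 deg C.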
# 12-LOX inh: Primary qHTS assay for inhibitors of human arachidonate 12S-lipoxygenase (ALOX12): Round 2 | 580,000 tested, 1.1% active | Potency, µM (top dose mostly 108 µM), without a hit: at the top dose activity change, negative = inhibition, hits mostly inhibitors | Polyunsaturated fatty acid lipoxygenase ALOX12 (Homo sapiens), P18054 | purified 12hLO, xylenol orange hydroperoxide absorbance; further: potency means the concentration at half of the fitted maximal effect; on the % scale 0 is the no-effect control and ±100 the full control effect
#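 Hydroperoxide product was detected by ferrous iron/xylenol orange as the 573 to 405 nm absorbance ratio. Arachidonic acid at 40 uM (final) was turned over for 30 min at room temperature by 150 nM human 12hLO, pH 7.0 Hepes buffer, after 15 min compound preincubation.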
# IDH1 R132H inh: qHTS for Inhibitors of mutant isocitrate dehydrogenase 1 (IDH1): qHTS. Isocitrate dehydrogenase [NADP] cytoplasmic (Homo sapiens), O75874. IDH1-R132H enzyme, NADPH consumption, diaphorase/resazurin fluorescence. Potency, µM (series often up to 76.6 µM), for the others: at the highest dose activity change, negative = inhibition, hits mostly inhibitors. 390,000 tested, 0.093% active; further: potency means the concentration at half of the fitted maximal effect; on the % scale 0 is the no-effect control and ±100 the full control effect; nearly all actives have a fitted effect of over 65% in size
# Target sequence (O75874 whole entry R132H, stated change not applied): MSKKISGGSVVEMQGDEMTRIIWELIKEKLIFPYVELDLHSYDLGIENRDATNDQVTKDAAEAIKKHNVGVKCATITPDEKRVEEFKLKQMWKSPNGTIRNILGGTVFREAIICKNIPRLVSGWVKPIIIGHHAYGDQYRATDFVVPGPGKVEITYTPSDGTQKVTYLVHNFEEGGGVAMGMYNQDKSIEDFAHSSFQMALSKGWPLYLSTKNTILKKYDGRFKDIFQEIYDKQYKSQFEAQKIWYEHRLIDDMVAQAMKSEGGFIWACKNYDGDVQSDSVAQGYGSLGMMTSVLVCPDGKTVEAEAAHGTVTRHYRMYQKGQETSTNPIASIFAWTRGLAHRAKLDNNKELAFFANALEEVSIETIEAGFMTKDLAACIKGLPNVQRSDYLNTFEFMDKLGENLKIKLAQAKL
#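 IDH1-R132H (0.5 ug/mL) preincubated 30 min with compound, then NADPH (0.016 mM) and alpha-KG (2 mM) added; 80 min at RT, pH 7.5. Remaining NADPH coupled via diaphorase/resazurin to fluorescence (540/590 nm); concentration-response curves normalized to no-enzyme control.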
# * marks the source's active call; other numbers are inactive results; u = inconclusive; x = not tested or not shown; ! = not active in a repeat; [ ] = another dose, or the depositor's remark. Unless noted, the call rests on the fitted dose curve; in most records, active means well fitted curve in the direction sought with a large enough effect; inconclusive means small, poorly fitted or top-dose-only effect, or another doubt; inactive means no such curve, though single readings can be large; an effect the other way counts as inactive or inconclusive.
SMILES,LDHA block,Nrf2 block,A549 viability,Nrf2 ARE act,12-LOX inh,IDH1 R132H inh
COCCNc1ncnc2ccc(-c3ccccc3C)cc12,x,x,x,x,28µM*,x
O=C(O)CC1Sc2ccccc2NC1=O (centres undefined),-2,u,13%,0%,u,4%
O=C(CCc1ncc(-c2ccc(F)cc2)o1)NCc1ccc2c(c1)OCO2,6,x,x,x,-72%,x
Cc1scc(C(=O)NCC2CCCCC2)c1C,-2,x,x,x,16µM*,x
COc1ccc(/C=C/C(O)=C2/C(=O)N(C)C3(C)CC2c2ccccc2O3)cc1 (centres undefined),-6,29µM*,u,1%,0%,-3%
CCCCNc1nc2c(c(=O)n(C)c(=O)n2C)n1CCC,-5,-5%,0%,0%,6%,4%
O=C(Nc1sc2c(c1C(=O)NCC1CCCO1)CCCC2)c1cc(=O)c2ccccc2o1 (centres undefined),-10,14%,-11%,0%,-18%,5%
CCO/C(=C/c1sc2ccc(OC)cc2[n+]1CCCS(=O)(=O)[O-])CC,0,2%,-11%,-1%,-22%,3%
N#C/C(=C/c1ccc(O)c(O)c1)C(=O)NCc1ccc(Cl)cc1,13,5%,-11%,4%,25µM*,6%
O=C1NCCCCCCN(C(=O)CCC2CCCC2)[C@H]2C[C@H](c3nc(Cc4ccccc4)no3)C[C@@H]12,x,x,x,x,3%,x
Clc1ccc(N/N=C/c2cccc3ccccc23)cc1Cl,3,x,x,x,5µM*,x
O=C(NC1CCCC1)c1cc(-c2cccs2)on1,-39*!,u,2%[1.84 µM],29%,5%,2%
CCCCc1cc(=O)oc2cc(OCC(=O)NCc3ccccn3)ccc12,-4,10%,2%,0%,7%,-2%
C=CCC[C@H](Cc1ccc(F)cc1)C(=O)OC[C@@H](Cc1c[nH]c2ccccc12)NC(=O)[C@@H](CC=C)CC(=O)N(CCO)Cc1ccccc1,4,9.2µM*,12µM*,-4%,u,4%
CCOC(=O)C1CCCN(C(=O)Cc2ccc(N(Cc3ccc(C)cc3)C(=O)c3ccco3)cc2)C1 (centres undefined),x,x,x,x,-12%,x
O=C(Nc1cc(S(=O)(=O)N2CCOCC2)ccc1N1CCCC1)c1ccc(Cl)cc1,-3,-21%,-7%,0%,25µM*,0%
Cc1ccc(C(=O)CC(=O)c2ccc(Cl)cc2)c(O)c1,8,x,x,x,u,x
CCc1ccc(CN(Cc2ccco2)C(=O)c2ccccc2)cc1,1,x,x,x,u,x
O=C(C1CCC(CNS(=O)(=O)c2cccc3nsnc23)CC1)N1CC=C(c2ccccc2)CC1 (centres undefined),-1,21µM*,-11%,0%,3%[57.4 µM],15%
O=[N+]([O-])c1ccc(C=NNc2ccccc2)cc1,0,20%,-16%,7%,u,1%
COc1ccc(C(OCC(O)CNCCc2ccc(S(N)(=O)=O)cc2)c2ccc(OC)cc2)cc1 (centres undefined),-3,13%,2%,3%,0%,5%
Cn1c(=O)c2c(-c3ccccc3Br)[nH]cc2n(C)c1=O,14,x,x,x,-18%,x
NC(=O)c1sc(-c2ccsc2)cc1NS(=O)(=O)c1ccc(C(F)(F)F)cc1,-7,15µM*,-16%,4%,0%,-25%
Cc1cc(Br)ccc1OCCNCc1ccccc1,-18,3%,15%,7%,6.3µM*,5%
CCCCc1c(C)[nH]n(-c2nc(C)c(C(=O)Nc3cccc(OC)c3)s2)c1=O,-36*,x,x,x,26%,x
SMILES,LDHA block,Nrf2 block,A549 viability,Nrf2 ARE act,12-LOX inh,IDH1 R132H inh
CCn1c(=O)n(CC)c2cc(N3CCCC3)c(NC(=O)c3ccccc3OC)cc21,-1,u,u,6%,4%,-13%
COc1ccc(-[n+]2c(C)cc(/C=C3\Sc4ccccc4N3C)cc2C)cc1,2,0.23µM*,9.2µM*,-2%,u,22%
Cc1ccccc1Nc1nc(-c2sc(NC(=O)c3ccco3)nc2C)cs1,6,-8%,-2%,5%,7.9µM*,-5%
CCOc1cc(/C=C/C(=O)c2ccccc2Cl)cc(Cl)c1O,7,x,x,x,35µM*,x
C/C(=N\NC(=S)NCCc1ccccc1)c1ccc(Cl)cc1,-2,13%,u,0%[9.22 µM],35µM*,-1%
CCCC(C)NC(=O)CSc1nc2ccccc2o1 (centres undefined),-5,x,x,x,u,x
CCn1cc(C(=O)NC(=S)Nc2ccccc2Br)cn1,-3,-13%,-6%,0%,28µM*,9%
N#C/C(=N\Nc1ccc(Cl)cc1)C(=O)c1ccsc1,-2,16µM*,u,6%,159%,8%
Nc1ccccc1SCCS(=O)(=O)c1ccc(Cl)cc1,-1,6%,0%,-1%,-8%,-6%
Cc1cccc(N/C=C/C(=O)c2ccc([N+](=O)[O-])cc2)c1,2,x,x,x,-11%,x
COc1ccc(-c2nn(-c3ccccc3C)cc2CN(C)C(C)c2ccncn2)cc1F (centres undefined),x,x,x,x,56%,x
